Some of the results follow. A number with no mark means an inactive call. The source made the active and inactive calls. Cut-off read from the data, not from the text of the source: active = max delta Tm above about 0.48 degrees C; inactive = the rest.
target: Kelch-like ECH-associated protein 1 (Homo sapiens) (UniProt Q14145); assay: Keap1 Kelch domain binders by thermal stabilisation, dose response, biophysical, thermal shift, RT-PCR instrument, cherry-pick (AID 651823); conditions: stronger effect = higher value; at 50 µM unless noted
Sequence (Q14145 whole entry, looked up, the tested form may be a part): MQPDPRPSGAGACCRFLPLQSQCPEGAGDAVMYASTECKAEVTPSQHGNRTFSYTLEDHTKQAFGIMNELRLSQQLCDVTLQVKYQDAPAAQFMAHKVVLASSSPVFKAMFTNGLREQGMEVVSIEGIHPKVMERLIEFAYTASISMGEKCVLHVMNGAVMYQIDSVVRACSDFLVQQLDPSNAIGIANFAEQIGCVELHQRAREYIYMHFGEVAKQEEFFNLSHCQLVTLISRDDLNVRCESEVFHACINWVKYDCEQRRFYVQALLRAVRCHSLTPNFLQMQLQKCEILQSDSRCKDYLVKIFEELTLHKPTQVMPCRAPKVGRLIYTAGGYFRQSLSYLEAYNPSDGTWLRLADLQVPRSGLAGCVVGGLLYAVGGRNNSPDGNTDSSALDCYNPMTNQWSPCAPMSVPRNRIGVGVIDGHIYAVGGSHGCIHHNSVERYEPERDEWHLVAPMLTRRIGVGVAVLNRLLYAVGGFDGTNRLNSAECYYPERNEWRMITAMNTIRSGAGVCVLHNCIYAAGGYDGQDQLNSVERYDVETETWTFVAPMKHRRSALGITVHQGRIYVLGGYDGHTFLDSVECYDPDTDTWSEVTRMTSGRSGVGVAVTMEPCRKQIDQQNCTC

Q: `CCCN(CCC)C(=O)C1c2ccccc2Oc2ccccc21` was tested. Which max delta Tm did it give?
A: -0.08 °C [at 0.38 µM]

Q: `O=C(CCc1ccccc1)NNc1ccc(F)cc1` was tested. Which max delta Tm did it give?
A: -0.17 °C [at 0.8 µM]

Q: `O=C1CC(Cc2ccc(Cl)cc2)C(=O)N1c1cc(Cl)ccn1` (stereo not drawn) was tested. Which max delta Tm did it give?
A: -0.06 °C [at 0.38 µM]

Q: With `COc1ccc(C2c3ccc(O)cc3Oc3ncn(CCCO)c(=N)c32)cc1OC` (stereo not drawn) as the compound, how does the max delta Tm read?
A: -0.15 °C [at 6 µM]

Q: How did the max delta Tm turn out when `COc1cc(OC)c(S(=O)(=O)Nc2ccccc2C(=O)O)cc1S(=O)(=O)Nc1ccccc1C(=O)O` was run?
A: 0.77 °C (active)

Q: `O=C(Nc1ccccn1)C1CCN(S(=O)(=O)c2ccc3c(c2)OCCO3)CC1` was tested. Which max delta Tm did it give?
A: -0.17 °C [at 0.38 µM]

Q: How did the max delta Tm turn out when `CCCC1OC23CCCCC2C(C#N)(C#N)C1(C#N)C(=N)O3` (stereo not drawn) was run?
A: -0.1 °C [at 0.38 µM]

Q: `Cc1cccc(NS(=O)(=O)c2ccc(C)c(C(=O)NCC(c3ccccc3)N(C)C)c2)c1` (stereo not drawn) was tested. Which max delta Tm did it give?
A: -0.11 °C [at 0.8 µM]

Q: With `CN1C(=O)c2cccc3c(N)ccc(c23)C1=O` as the compound, how does the max delta Tm read?
A: 0 °C [at 26 µM]

Q: Which max delta Tm does the source give for `COc1ccc(Nc2nc(-c3cccnc3)nc3ccccc23)cn1` here?
A: -0.21 °C [at 1.6 µM]

Q: How did the max delta Tm turn out when `O=C(O)CC(Cn1cnnn1)c1ccccc1` (stereo not drawn) was run?
A: -0.14 °C [at 3 µM]

Q: With `Nc1ccc2nc3c(=O)[nH]c(=S)[nH]c3nc2c1` as the compound, how does the max delta Tm read?
A: 0.14 °C

Q: For `CC1(C)CC(=O)C(N=Nc2c(F)cccc2F)=C(O)C1`, which max delta Tm is on record?
A: -0.12 °C [at 6 µM]

Q: For `O=C(NCCOCc1ccc(Cl)cc1)c1ncn[nH]1`, which max delta Tm is on record?
A: -0.19 °C

Q: How did the max delta Tm turn out when `CCCC(=O)Nc1ccc(C(=O)NCCCn2ccnc2)cc1` was run?
A: -0.11 °C

Q: For `CCN1/C(=C\c2ccc3ccccc3[n+]2CC)Sc2cc(C)ccc21`, which max delta Tm is on record?
A: -0.01 °C [at 26 µM]

Q: With `COC(=O)C[n+]1cccc2ccccc21` as the compound, how does the max delta Tm read?
A: -0.13 °C

Q: With `CN(CCOc1ccc(CC2SC(=O)NC2=O)cc1)c1ccccn1` (stereo not drawn) as the compound, how does the max delta Tm read?
A: -0.09 °C [at 0.8 µM]
